# In PubChem BioAssay (NCI):
# About 83,000 compounds went through this panel and 20% of them were active in at least one assay; those are over-represented in the sample as a whole.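 Growth was measured after 48 h exposure to one concentration of compound in 96-well plates. Values under 10 count as active.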 Unmarked numbers belong to inactive results. Active and inactive are the calls of the source.
# System: PC-3 prostate
# Assay: NCI-60 one-dose screen, 48 h (100 = growth as untreated, 0 = no growth, -100 = all killed)
# Details: 10 µM unless noted
row,Structure (SMILES),growth
1,COc1cc(-c2nc(SCCC(C)C)nc(Nc3ccccc3Cl)c2C#N)cc(OC)c1OC,81.4%
2,CCN(C(=O)N1CCN(c2cc3c(cc2F)c(=O)c(C(=O)O)cn3C2CC2)CC1)c1nc(-c2ccc(Cl)cc2)cs1,10.1%
3,Fc1ccc2[nH]cc(-c3nonc3-c3c[nH]c4ccc(Br)cc34)c2c1,26.7%
4,N#Cc1cccc(F)c1,102%
5,Cc1cnc(C(=O)NNc2nc3sc4c(c3c(=O)n2C)C(C)CCC4)cn1 (centres undefined),8.78% (active)
6,O=C(O)[C@@H]1c2ccccc2-c2ccccc2[C@H]1C(=O)O,90.9%
7,CN[C@]12CC3(C=CC(=O)C=C3)O[C@@]1(Cc1ccc(OC)cc1)N(C)C(=O)N2,27.6%
8,Cc1ccccc1/C=C1\CN(C(=O)OC(C)(C)C)C/C(=C\c2ccccc2C)C1=O,21.9%
9,CCc1n(Cc2ccc3ccccc3c2)cc[n+]1Cc1ccc2ccccc2c1,2.65% (active)
10,CCCCCCCCn1ccc2cc(NC(=O)CN3CCN(c4nc(C)cc(Cl)n4)CC3)ccc21,75.6%
11,COc1ccc(-c2nc3c(c(-c4ccccc4)nn3-c3ccccc3)c(-c3ccc(N4CCOCC4)cc3)c2C#N)cc1,101%
12,CCC(=C(c1ccc(OCCN2CCCC2)cc1)c1ccc(OCCN2CCCC2)cc1)c1ccc(Cl)cc1,-7.15% (active)
13,CCOC(=O)Cn1c(O)c(N=Nc2ccc(S(N)(=O)=O)cc2)c2cc(Br)ccc21,70.8%
14,C=C1C(=O)O[C@H]2[C@H]1CC/C(COC(=O)CCSCCC(=O)OC/C1=C/CC[C@@]3(C)O[C@H]3[C@H]3OC(=O)C(=C)[C@@H]3CC1)=C\CC[C@@]1(C)O[C@@H]21,-14.5% (active)
15,COC(C(=O)[C@@H](O)[C@@H](C)O)[C@@H]1Cc2cc3cc(O[C@H]4C[C@@H](O[C@H]5C[C@@H](O)[C@H](O)C(C)O5)[C@H](O)C(C)O4)c(C)c(O)c3c(O)c2C(=O)[C@H]1O[C@H]1C[C@@H](O[C@H]2C[C@@H](O[C@H]3C[C@@H](O)[C@H](OC)C(C)O3)[C@@H](O)C(C)O2)[C@H](O)C(C)O1 (some centres undefined),11.2%
16,COC(=O)CNC(=O)[C@H](Cc1ccccc1)NCc1ccncc1,87.2%
17,O=C(O)c1[nH]c(=O)[nH]c(=O)c1[N+](=O)[O-],96.7%
18,Cc1nnc(NC(=O)c2nc(S(=O)(=O)Cc3ccc(F)cc3)ncc2Cl)s1,71.4%
19,O=C1Nc2ccc(Br)cc2/C1=N/c1n[nH]c(=S)s1,95%
20,N#CC1=C(c2ccc(Cl)cc2)Nc2c(c(-c3ccc(Cl)cc3)nn2-c2ccccc2)C12C(=O)Nc1ccc(Cl)cc12 (centres undefined),21.5%
21,O=C1CNC(c2ccccc2)C(c2ccccc2)N1 (centres undefined),81.6%
22,CN1CCN(Cc2ccc3c(NNC(=O)c4ccccc4)nc4cc(F)ccc4n23)CC1,39.9%
23,CC(C)=NNc1ccccn1,47.1%
24,Cc1ccc(/C=N/Nc2nc(Nc3ccccc3)nc(-n3nc(C)cc3C)n2)cc1,31.1%

# System: SK-MEL-5 melanoma
# Assay: as above
# Details: 10 µM unless noted
row,Structure (SMILES),growth
1,C#CCOc1cccc(Nc2ncnc3ccc(NC(=O)CCl)cc23)c1,-92.8% (active)
2,Cc1ccc(C(C(N)=O)C(C(N)=O)c2ccccc2)cc1 (centres undefined),117%
3,COc1cc2c(c(OC)c1OC)-c1ccc(OC)c(=O)cc1[C@@H](NC(=O)CCl)CC2,-73.7% (active)
4,CCOc1ccc(NC(=O)CSc2oc(-c3ccccc3)nc2S(=O)(=O)c2ccc(F)cc2)cc1,79.7%
5,N#CC1=C(N)Oc2c(sc3c(F)cccc23)C1c1ccc(F)cc1 (centres undefined),22.3%
6,Clc1ccc(Nc2nnc(COc3ccccc3)c3ccccc23)cc1,-96.1% (active)
7,Cc1ccc(C2=Nc3c(N)ncnc3NC(c3ccc4c(c3)OCO4)C2)cc1 (centres undefined),33.3%
8,Cc1cc(Cl)ccc1NC(=O)c1cc2ccccc2cc1O,8.89% (active)
9,CC(C)n1cnc2c(=S)nc[nH]c21,103%
10,CCOC(=O)CNP(=O)(OC[C@@H](Cc1ccccc1)NC(=O)c1cc2ccccc2s1)Oc1ccccc1 (some centres undefined),88.2%
11,Brc1ccc2[nH]cc(-c3nonc3-c3c[nH]c4ccccc34)c2c1,59.7%
12,CN(C)CCCC1(c2ccc(F)cc2)OCc2cc(-c3cccc4[nH]ccc34)ccc21 (centres undefined),-84.1% (active)
13,C1=C(N2CCCC2)CCC1,95.5%
14,COc1ccc(C(=S)N2CCN(c3ccccc3Cl)CC2)cc1OC,96.4%
15,Cc1cc(=O)[nH]c2c(C#N)cnn12,99.4%
16,CCCCCOc1ccc(C(=O)/C(Br)=C/C(=O)O)cc1,104%
17,COc1cc(-c2nc(SCCC(C)C)nc(Nc3ccccc3Cl)c2C#N)cc(OC)c1OC,89.2%
18,CCN(C(=O)N1CCN(c2cc3c(cc2F)c(=O)c(C(=O)O)cn3C2CC2)CC1)c1nc(-c2ccc(Cl)cc2)cs1,-28.2% (active)
19,Fc1ccc2[nH]cc(-c3nonc3-c3c[nH]c4ccc(Br)cc34)c2c1,49.8%
20,N#Cc1cccc(F)c1,107%

row,Structure (SMILES),growth
1,Cc1cnc(C(=O)NNc2nc3sc4c(c3c(=O)n2C)C(C)CCC4)cn1 (centres undefined),-53.8% (active)
2,O=C(O)[C@@H]1c2ccccc2-c2ccccc2[C@H]1C(=O)O,110%
3,CN[C@]12CC3(C=CC(=O)C=C3)O[C@@]1(Cc1ccc(OC)cc1)N(C)C(=O)N2,43%
4,Cc1ccccc1/C=C1\CN(C(=O)OC(C)(C)C)C/C(=C\c2ccccc2C)C1=O,83%
5,CCc1n(Cc2ccc3ccccc3c2)cc[n+]1Cc1ccc2ccccc2c1,-93.3% (active)
6,CCCCCCCCn1ccc2cc(NC(=O)CN3CCN(c4nc(C)cc(Cl)n4)CC3)ccc21,91.1%
7,COc1ccc(-c2nc3c(c(-c4ccccc4)nn3-c3ccccc3)c(-c3ccc(N4CCOCC4)cc3)c2C#N)cc1,101%
8,CCC(=C(c1ccc(OCCN2CCCC2)cc1)c1ccc(OCCN2CCCC2)cc1)c1ccc(Cl)cc1,-83.4% (active)
9,CCOC(=O)Cn1c(O)c(N=Nc2ccc(S(N)(=O)=O)cc2)c2cc(Br)ccc21,88.3%
10,C=C1C(=O)O[C@H]2[C@H]1CC/C(COC(=O)CCSCCC(=O)OC/C1=C/CC[C@@]3(C)O[C@H]3[C@H]3OC(=O)C(=C)[C@@H]3CC1)=C\CC[C@@]1(C)O[C@@H]21,54.3%
11,COC(C(=O)[C@@H](O)[C@@H](C)O)[C@@H]1Cc2cc3cc(O[C@H]4C[C@@H](O[C@H]5C[C@@H](O)[C@H](O)C(C)O5)[C@H](O)C(C)O4)c(C)c(O)c3c(O)c2C(=O)[C@H]1O[C@H]1C[C@@H](O[C@H]2C[C@@H](O[C@H]3C[C@@H](O)[C@H](OC)C(C)O3)[C@@H](O)C(C)O2)[C@H](O)C(C)O1 (some centres undefined),-36.9% (active)
12,COC(=O)CNC(=O)[C@H](Cc1ccccc1)NCc1ccncc1,101%
13,O=C(O)c1[nH]c(=O)[nH]c(=O)c1[N+](=O)[O-],110%
14,Cc1nnc(NC(=O)c2nc(S(=O)(=O)Cc3ccc(F)cc3)ncc2Cl)s1,98.9%
15,O=C1Nc2ccc(Br)cc2/C1=N/c1n[nH]c(=S)s1,97.6%
16,N#CC1=C(c2ccc(Cl)cc2)Nc2c(c(-c3ccc(Cl)cc3)nn2-c2ccccc2)C12C(=O)Nc1ccc(Cl)cc12 (centres undefined),78.7%
17,O=C1CNC(c2ccccc2)C(c2ccccc2)N1 (centres undefined),104%
18,CN1CCN(Cc2ccc3c(NNC(=O)c4ccccc4)nc4cc(F)ccc4n23)CC1,-26.8% (active)
19,CC(C)=NNc1ccccn1,69.7%
20,Cc1ccc(/C=N/Nc2nc(Nc3ccccc3)nc(-n3nc(C)cc3C)n2)cc1,-12.6% (active)
